The record followed here is PubChem BioAssay (NCI).

Experiment in all cases: NCI-60 one-dose screen, 48 h (100 = growth as untreated, 0 = no growth, -100 = all killed)
Common to all, as to details: 10 µM unless noted

Experiment [1] concerns NCI-H23 lung.
The subject of experiment [2] is NCI-H226 lung.
For experiment [3], the system named is NCI-H322M lung.
The subject of experiment [4] is HOP-62 NSCLC.
In experiment [5] the test system is NCI-H460 lung.
The test system of experiment [6] is HOP-92 NSCLC.
The test system of experiment [7] is NCI-H522 lung.
Experiment [8] deals with A549/ATCC NSCLC.
Experiment [9] relates to 786-0 renal.
The subject of experiment [10] is COLO 205 colon.
In experiment [11] the test system is DU-145 prostate.
Experiment [12] concerns K-562 leukemia.
Experiment [13] has as its system MALME-3M melanoma.
Experiment [14] concerns MDA-MB-231 breast.
For experiment [15], the system named is RXF 393 renal.
For experiment [16], the system named is SF-268 CNS.
The subject of experiment [17] is SF-295 CNS.
Experiment [18] has as its system SF-539 CNS.
Experiment [19] deals with UACC-257 melanoma.
The test system of experiment [20] is M14 melanoma.

The structures appear in SMILES notation. The panel holds about 83,000 compounds, 20% with a hit somewhere; the sample as a whole holds those more often.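 Single-concentration screen, 48 h exposure, 96-well plates. Endpoint: percent growth. Below 10 = active.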 Unmarked numbers belong to inactive results. The source made the active and inactive calls.

As for `CNC(=O)c1cc(Oc2cccc3nc(NC(=O)Nc4ccc(F)cc4F)ccc23)ccn1`, the growth in experiment [1] was 42.7%; in [2], 49.7%; in [3] it was 33%; in [4], 0.65% (active); in experiment [5], 13.7%; in experiment [6], 41.4%. Further, the growth in [7] is 46%; in experiment [8], 8.57% (active); in experiment [9] it was -48.7% (active); in experiment [10], 37.9%; in experiment [11], 30%; in experiment [12], 42%. For the same molecule, the growth in experiment [13] was -21.2% (active); in experiment [14], 60.1%; in [15], 1.54% (active); in experiment [16], 48.1%; in experiment [17] it was 55.6%; in [18] it was -18.9% (active). Also, the growth in [19] is 56.3%; in experiment [20], 19.3%.
Regarding `O=C(Nc1cccc(Cn2c(=O)[nH]c3ccc(Oc4ncccn4)cc3c2=O)c1)c1cccc(Cl)c1`, the growth is 48.6% in experiment [1]; 68.6% in experiment [2]; 75.5% in experiment [3]; 79.3% in experiment [4]; 57.7% in experiment [5]; 75.4% in experiment [6]. Also, the growth in experiment [7] was 61.5%; in [8], 55.5%; in [9], 65.8%; in experiment [10], 71.9%; in experiment [11], 56.5%; in [12], 27.1%. In addition, the growth in experiment [13] is 79.5%; in experiment [14] it was 72.6%; in experiment [15] it was 81.1%; in experiment [16], 55.6%; in experiment [17] it was 45.5%; in experiment [18] it was 71.3%. For the same molecule, the results for the growth in experiment [19] and in experiment [20] were 44% and 70%, respectively.
Consider `Cn1cc(-c2csc(-c3cn(C)c4ccc(F)cc34)n2)c2cnccc21`, for which the growth is 75.7% in [1]; 68.5% in experiment [2]; 21.9% in experiment [3]; -70.9% (active) in experiment [4]; -73.8% (active) in experiment [5]; 70.8% in experiment [6]. Besides, the growth in [7] was -76% (active); in experiment [8] it was 1.42% (active); in [9], -91.6% (active); in experiment [10], -80.1% (active); in experiment [11], -6.44% (active); in experiment [12] it was -60.3% (active). Further, the growth in [13] was -92.5% (active); in experiment [14] it was -33.1% (active); in [15] it was -85.5% (active); in [16], -60.3% (active); in [17], -81.1% (active); in experiment [18] it was -92.5% (active). Also, the results for the growth in [19] and in experiment [20] were -73.1% (active) and -80% (active), respectively.
On to `O=C(O)COc1ccc(F)cc1`, for which the growth in experiment [1] is 96.8%; in experiment [2], 105%; in experiment [3] it was 99.6%; in [4], 98.7%; in experiment [5], 113%; in [6], 102%. Moreover, the growth in [7] is 93.8%; in experiment [8], 99.6%; in experiment [9], 102%; in experiment [10], 116%; in [11] it was 109%; in [12], 97.1%. The growth in experiment [13] is 107%; in experiment [14], 100%; in experiment [15], 107%; in experiment [16], 93.6%; in experiment [17], 102%; in experiment [18], 96.9%. In addition, the growth in experiment [19] is 102%; in experiment [20], 109%.
Turning to `N#CC1=C(N)Oc2c(ccc3ccccc23)C1c1cc2ccccc2n2nnnc12` (stereo not given), the growth in [1] is 36.6%; in [2], 53.6%; in experiment [3], 34%; in [4], 24.6%; in [5], 11.3%; in [6], 49.2%. The growth was 12.3% in experiment [7]; 33.4% in experiment [8]; 13.4% in [9]; 48.4% in experiment [10]; 19.5% in experiment [11]; 4.13% (active) in [12]. Also, the growth is 53.4% in [13]; 32.9% in experiment [14]; 11.4% in [15]; 26.3% in experiment [16]; 10.7% in experiment [17]; -8.31% (active) in experiment [18]. In addition, the growth in experiment [19] was 47.4%; in [20], 12.7%.
Take `COc1cc(C(=O)/C=C/c2c(-c3cccs3)nc3sc(C)cn23)cc(OC)c1OC`: the growth in [1] was 6.64% (active); in experiment [2], 33.1%; in experiment [3], 13.3%; in experiment [4], -8.11% (active); in [5] it was -30.6% (active); in experiment [6], -2.76% (active). Also, the growth was -2.1% (active) in [7]; 10.6% in [8]; 7.58% (active) in [9]; 2.63% (active) in [10]; -18.1% (active) in [11]; 7.44% (active) in experiment [12]. The growth in experiment [13] was -10.6% (active); in experiment [14], 43.3%; in experiment [15], -35.3% (active); in experiment [16], 20%; in experiment [17], 3.07% (active); in [18] it was -2.02% (active). Moreover, the growth was 0.649% (active) in experiment [19] and 1.71% (active) in experiment [20].
With `C[C@H]1c2ccccc2CN1CCCOc1cc2c(cc1OCC1CC1)C1(CCCC1)C(N)=N2`, the growth was 67.2% in experiment [1]; 53.1% in experiment [2]; 89.7% in [3]; 82% in experiment [4]; 38.5% in experiment [5]; 23.2% in [6]. For the same molecule, the growth in experiment [7] was 73.7%; in experiment [8], 74.1%; in experiment [9], 56.4%; in experiment [10] it was -66.4% (active); in experiment [11], 75.6%; in experiment [12] it was 2.69% (active). For the same molecule, the growth is -84.7% (active) in experiment [13]; 34.5% in experiment [14]; 34.2% in experiment [15]; 70.6% in experiment [16]; 55.3% in experiment [17]; 48.1% in experiment [18]. Moreover, the growth in experiment [19] is -68.1% (active); in experiment [20] it was -70.4% (active).
